Test results: PubChem BioAssay (Tox21)
Records with an inconclusive call do not appear. The source made the active and inactive calls. Unless noted, calls come from the whole dose curve.

How the values were obtained:
[1] = Nuclear factor erythroid 2-related factor 2/antioxidant responsive element (Nrf2/ARE) small molecule agonists: qHTS cell viability counter screen in human keratinocytes (AID 1919968; active = well fitted curve in the direction sought with a large enough effect in the repeat runs; an effect the other way counts as inactive or inconclusive; note: nearly all actives have a fitted effect of over 55% in size)
Summary of the method: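 Viability counter-screen: KeratinoSens reporter cells, DMSO-delivered compounds, 23 h at 37 C, CellTiter-Fluor fluorescence.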

[2] = Nuclear factor erythroid 2-related factor 2/antioxidant responsive element (Nrf2/ARE) small molecule agonists: luciferase reporter gene qHTS assay in human keratinocytes (AID 1919969); note: nearly all actives have a fitted effect of over 35% in size
[3] = molecular target: Gonadotropin-releasing hormone receptor (Homo sapiens) (UniProt P30968); experiment: Human gonadotropin-releasing hormone receptor (GnRHR) small molecule agonists, calcium flux assay in GnRHR-HEK293 cells (AID 1920063); note: nearly all actives have a fitted effect of over 35% in size
Summary of the method: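 Tox21-format agonist screen using human GnRHR-expressing HEK293 cells and a fluorescent calcium dye; kinetic 3-min fluorescence reading after compound addition, 15-point concentration series run in triplicate.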

[4] = molecular target: KiSS-1 receptor (Homo sapiens) (UniProt Q969F8); experiment: Human kisspeptin (KISS1R) small molecule agonists, calcium flux assay in KISS1R-HEK293 cells (AID 1920064; active = well fitted curve in the direction sought with a large enough effect in the repeat runs; an effect the other way counts as inactive or inconclusive)
Summary of the method: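 Intracellular calcium mobilization in KISS1R-HEK293 cells was recorded by fluorescence (Ex/Em 480/540) for 3 min following compound addition to cells pre-loaded 1 h with calcium dye.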

[5] = G protein-coupled receptor (GPCR) small molecule agonists, calcium flux assay: HEK293 wild type cell line counter screen (AID 1920065)
Summary of the method: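 In this agonist-mode screen, ATP is the positive control and DMSO the vehicle. Cells grow 18 h before a 1 h dye incubation at 37 C; signal is taken at Ex/Em 480/540 over 3 min.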

[6] = p53 small molecule agonists, cell-based qHTS assay with human liver microsomes (AID 1963577)
Summary of the method: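 p53RE-bla cells, 4,000/well, compound added after 5 h, with human liver microsomes 0.5 mg/mL and NADPH 0.5 mg/mL final; 16 h at 37 C, then LiveBLAzer 2 h RT, fluorescence.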

[7] = p53 small molecule agonists, cell-based qHTS assay with rat liver microsomes (AID 1963578)
Summary of the method: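 p53RE-bla cells, 4,000/well, pre-incubated 5 h, then given compounds plus rat liver microsomes (0.5 mg/mL final) and NADPH (0.5 mg/mL final). Incubation 16 h at 37 C; beta-lactamase reporter read by LiveBLAzer fluorescence after 2 h at room temperature.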

[8] = p53 small molecule agonists, cell-based qHTS assay with rat liver microsomes: qHTS cell viability counter screen (AID 1963580); note: nearly all actives have a fitted effect of over 45% in size
Summary of the method: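 In HCT-116 cells carrying a p53 response element-bla reporter, compounds were metabolically activated in situ by rat liver microsomes with NADPH over 16 h. Cell ATP content then served as the cytotoxicity measure.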

[9] = p53 small molecule agonists, cell-based qHTS assay: qHTS cell viability counter screen (AID 1963581); note: nearly all actives have a fitted effect of over 45% in size
Summary of the method: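 Compounds are pinned onto HCT-116 p53RE-bla cells and left 16 h at 37 C. Following the reporter FRET read, ATP is quantified by CellTiter-Glo luminescence after 30 min at room temperature.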

[10] = molecular target: 5-hydroxytryptamine receptor 2A (Homo sapiens) (UniProt P28223); experiment: 5-hydroxytryptamine receptor 2A (HTR2A) small molecule antagonists, cell-based qHTS assay (AID 1963586); note: nearly all actives have a fitted effect of over 45% in size
Summary of the method: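 Antagonist-mode intracellular calcium assay: DOI (4 nM) added after 5 min compound pre-incubation at room temperature to dye-loaded HTR2A-CHO cells. Fluorescence followed for 3 min, sampled every second.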

[11] = molecular target: 5-hydroxytryptamine receptor 2A (Homo sapiens) (UniProt P28223); experiment: 5-hydroxytryptamine receptor 2A (HTR2A) small molecule agonists, cell-based qHTS assay (AID 1963587); note: nearly all actives have a fitted effect of over 30% in size
Summary of the method: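 HTR2A-CHO cells, plated 18 h at 37 C/5% CO2, dye-loaded 1 h at 37 C; compounds in DMSO added by pin tool (agonist mode). Intracellular calcium flux read as kinetic fluorescence on FDSS over 2 min at 1 s intervals.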

[12] = molecular target: Muscarinic acetylcholine receptor M1 (Homo sapiens) (UniProt P11229); experiment: Cholinergic receptor muscarinic 1 (CHRM1) small molecule antagonists, cell-based qHTS assay (AID 1963588); note: nearly all actives have a fitted effect of over 40% in size
Summary of the method: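 CHRM1-CHO calcium-flux assay, antagonist mode. Cells were seeded 18 h, dye-loaded 1 h at 37 C and given compound for 5 min at RT, then acetylcholine was added at 50nM. FDSS fluorescence was read 3 min; 15 concentrations, three runs.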

[13] = molecular target: Muscarinic acetylcholine receptor M1 (Homo sapiens) (UniProt P11229); experiment: Cholinergic receptor muscarinic 1 (CHRM1) small molecule agonists, cell-based qHTS assay (AID 1963589); note: nearly all actives have a fitted effect of over 35% in size
Summary of the method: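 Stable CHRM1-CHO cells (human receptor) were incubated 18 h, dye-loaded for 1 h at 37 C and exposed to test compounds for agonist activity, with calcium-dependent fluorescence followed kinetically.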

[14] = cAMP Responsive Elements (CRE) small molecule antagonists, cell-based qHTS assay (AID 1963591; active = well fitted inhibition curve with a large enough effect in the signal ratio in the repeat runs, not every such curve was filed as active; the % refers to the signal ratio)
Summary of the method: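 qHTS in CRE-bla HEK 293T cells: compound in DMSO, then 0.25 uM NKH477 (final), 3 h at 37 °C/5% CO2; beta-lactamase FRET read-out after 2 h substrate incubation.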

[15] = molecular target: Beta-2 adrenergic receptor (Homo sapiens) (UniProt P07550); experiment: Adrenergic beta2 receptor (ADRB2) small molecule antagonists, cell-based qHTS assay (AID 1963592); note: series mostly up to about 92 µM; nearly all actives have a fitted effect of over 50% in size
Summary of the method: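 Cells (CHO, stable ADRB2 overexpression) incubated 18-20hr at 37C; compounds added from DMSO; agonist mix (1nM isoproterenol, 100uM IBMX, 25uM Ro-20-1724) added; 0.5hr RT; d2-cAMP and anti-cAMP-cryptate added; 1hr RT; 665/615 nm read.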

[16] = molecular target: D(2) dopamine receptor (Homo sapiens) (UniProt P14416); experiment: Dopamine D2 receptor (DRD2) small molecule agonists, cell-based qHTS assay (AID 1963594); note: nearly all actives have a fitted effect of over 35% in size
Summary of the method: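 HEK293 cells stably expressing DRD2 were cultured 24 h at 37 C, then given Ro20-1724 (0.1 mM final) and compounds for 10 min at room temperature. NKH477 (200nM) was then added for 30 min. cAMP was read by HTRF.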

[17] = molecular target: D(2) dopamine receptor (Homo sapiens) (UniProt P14416); experiment: Dopamine D2 receptor (DRD2) small molecule antagonists, cell-based qHTS assay (AID 1963595; active = well fitted inhibition curve with a large enough effect in the signal ratio in the repeat runs, with a control signal flat; the % refers to the signal ratio)
Summary of the method: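 Human DRD2 antagonist qHTS measuring cAMP by HTRF. The cells are exposed to compound for 10 min, then to NKH477 (200 nM) and quinpirole (12 nM) for 30 min at RT, with Ro20-1724 (0.1 mM) present throughout.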

[18] = p53 small molecule agonists, cell-based qHTS assay (AID 1963582; active = well fitted activation curve with a large enough effect in the signal ratio in the repeat runs, not every such curve was filed as active; the % refers to the signal ratio)
Summary of the method: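 Agonist activity was scored from beta-lactamase FRET fluorescence in p53RE-bla cells treated 16 h at 37 C with compounds in DMSO, substrate incubation being 2 h at room temperature.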

[19] = cAMP Responsive Elements (CRE) small molecule agonists, cell-based qHTS assay (AID 1963590)
Summary of the method: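 FRET-based beta-lactamase readout (LiveBLAzer B/G, 2 h RT) quantified CRE activation in HEK 293T CRE-bla cells after 3 h treatment with DMSO-dissolved compounds.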

[20] = p53 small molecule agonists, cell-based qHTS assay with human liver microsomes: qHTS cell viability counter screen (AID 1963579); note: nearly all actives have a fitted effect of over 45% in size
Summary of the method: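 p53RE-bla cells, 4,000/well, dosed 5 hours after plating, with human liver microsomes (0.5 mg/mL final) plus NADPH (0.5 mg/mL final), 16 hours at 37 C. Viability read as CellTiter-Glo luminescence after 30 min at room temperature.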
% is set by controls: 0 for no effect and ±100 for the full control effect.

Sequence of Gonadotropin-releasing hormone receptor (Homo sapiens) (P30968 whole entry, looked up): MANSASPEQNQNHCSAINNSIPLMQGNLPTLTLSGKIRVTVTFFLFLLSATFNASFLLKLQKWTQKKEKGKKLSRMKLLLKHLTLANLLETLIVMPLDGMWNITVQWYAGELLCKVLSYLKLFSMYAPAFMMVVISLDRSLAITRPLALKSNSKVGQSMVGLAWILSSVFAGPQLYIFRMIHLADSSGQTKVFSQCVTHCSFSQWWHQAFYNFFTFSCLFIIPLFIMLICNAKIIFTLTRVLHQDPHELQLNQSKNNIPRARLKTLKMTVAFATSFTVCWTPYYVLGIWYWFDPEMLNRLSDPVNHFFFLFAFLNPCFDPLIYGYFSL
Sequence of Muscarinic acetylcholine receptor M1 (Homo sapiens) (P11229 whole entry, looked up): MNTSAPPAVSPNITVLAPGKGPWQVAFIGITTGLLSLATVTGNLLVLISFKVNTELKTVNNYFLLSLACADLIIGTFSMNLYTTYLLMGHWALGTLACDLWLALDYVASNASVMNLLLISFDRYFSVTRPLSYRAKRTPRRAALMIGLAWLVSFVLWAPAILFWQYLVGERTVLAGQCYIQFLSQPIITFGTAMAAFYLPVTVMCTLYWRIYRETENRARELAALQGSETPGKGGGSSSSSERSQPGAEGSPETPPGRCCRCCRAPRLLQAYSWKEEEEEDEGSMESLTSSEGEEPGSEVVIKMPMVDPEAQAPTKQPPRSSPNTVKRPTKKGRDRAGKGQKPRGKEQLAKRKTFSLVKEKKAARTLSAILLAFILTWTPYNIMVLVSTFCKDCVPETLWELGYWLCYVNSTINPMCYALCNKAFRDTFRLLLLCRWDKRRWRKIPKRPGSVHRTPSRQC
Sequence of Beta-2 adrenergic receptor (Homo sapiens) (P07550 whole entry, looked up): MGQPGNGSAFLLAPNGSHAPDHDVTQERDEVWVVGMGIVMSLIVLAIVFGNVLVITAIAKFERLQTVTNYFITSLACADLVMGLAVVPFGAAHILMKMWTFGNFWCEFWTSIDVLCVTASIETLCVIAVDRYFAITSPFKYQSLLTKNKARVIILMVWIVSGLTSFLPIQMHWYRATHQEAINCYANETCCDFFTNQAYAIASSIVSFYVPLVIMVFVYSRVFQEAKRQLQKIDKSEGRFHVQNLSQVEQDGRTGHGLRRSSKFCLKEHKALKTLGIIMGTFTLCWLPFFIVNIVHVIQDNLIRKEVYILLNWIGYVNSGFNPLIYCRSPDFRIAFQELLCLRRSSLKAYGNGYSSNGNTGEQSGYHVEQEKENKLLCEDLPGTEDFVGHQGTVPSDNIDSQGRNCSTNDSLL
Sequence of KiSS-1 receptor (Homo sapiens) (Q969F8 whole entry, looked up): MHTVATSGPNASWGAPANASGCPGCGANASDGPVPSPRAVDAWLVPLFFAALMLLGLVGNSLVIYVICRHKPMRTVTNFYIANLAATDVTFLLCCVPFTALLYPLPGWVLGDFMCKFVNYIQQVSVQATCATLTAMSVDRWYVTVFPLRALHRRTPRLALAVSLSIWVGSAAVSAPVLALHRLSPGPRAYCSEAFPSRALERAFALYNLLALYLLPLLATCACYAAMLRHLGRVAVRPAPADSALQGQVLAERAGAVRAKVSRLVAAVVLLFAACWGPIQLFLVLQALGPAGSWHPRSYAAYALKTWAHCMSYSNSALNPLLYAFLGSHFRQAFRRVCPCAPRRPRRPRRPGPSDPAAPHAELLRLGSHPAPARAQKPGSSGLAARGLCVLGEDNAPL
Sequence of D(2) dopamine receptor (Homo sapiens) (P14416 whole entry, looked up): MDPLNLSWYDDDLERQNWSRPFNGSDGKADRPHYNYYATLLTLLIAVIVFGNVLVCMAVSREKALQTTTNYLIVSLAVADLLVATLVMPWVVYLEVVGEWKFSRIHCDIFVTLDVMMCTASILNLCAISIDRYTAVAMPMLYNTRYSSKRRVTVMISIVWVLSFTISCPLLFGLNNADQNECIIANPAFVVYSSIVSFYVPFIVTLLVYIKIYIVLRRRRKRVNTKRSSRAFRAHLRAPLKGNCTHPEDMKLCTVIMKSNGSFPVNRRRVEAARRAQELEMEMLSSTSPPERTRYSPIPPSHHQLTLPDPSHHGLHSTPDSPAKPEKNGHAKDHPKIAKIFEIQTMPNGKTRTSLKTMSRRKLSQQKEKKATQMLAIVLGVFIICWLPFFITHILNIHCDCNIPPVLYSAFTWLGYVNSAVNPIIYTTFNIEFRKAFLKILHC
Sequence of 5-hydroxytryptamine receptor 2A (Homo sapiens) (P28223 whole entry, looked up): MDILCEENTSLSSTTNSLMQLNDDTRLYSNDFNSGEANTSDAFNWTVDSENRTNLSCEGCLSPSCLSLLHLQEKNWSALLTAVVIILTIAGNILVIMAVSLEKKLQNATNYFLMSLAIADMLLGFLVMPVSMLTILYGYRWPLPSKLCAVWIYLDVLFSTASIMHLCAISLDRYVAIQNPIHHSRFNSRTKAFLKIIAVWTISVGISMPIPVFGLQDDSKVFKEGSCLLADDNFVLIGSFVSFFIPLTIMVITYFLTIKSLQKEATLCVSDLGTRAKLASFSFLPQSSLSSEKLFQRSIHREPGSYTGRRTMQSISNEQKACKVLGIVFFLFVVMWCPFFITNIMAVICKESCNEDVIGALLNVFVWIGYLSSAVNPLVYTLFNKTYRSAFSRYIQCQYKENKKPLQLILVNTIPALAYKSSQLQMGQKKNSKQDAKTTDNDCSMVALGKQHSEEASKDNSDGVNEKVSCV

Cn1cnc2c(F)c(Nc3ccc(Br)cc3Cl)c(C(=O)NOCCO)cc21
inactive: Potency [1] | Potency [2] | Potency [3] | Potency [4] | Potency [5] | Potency [6] | Potency [7] | Potency [8] | Potency [9] | Potency [10] | Potency [11] | Potency [12] | Potency [13] | Potency [14] | Potency [15] | Potency [16] | Potency [17]

NC[C@H]1O[C@H](O[C@H]2[C@H](O)[C@@H](O[C@H]3O[C@H](CO)[C@@H](O)[C@H](N)[C@H]3O)[C@H](N)C[C@@H]2N)[C@H](N)[C@@H](O)[C@@H]1O
inactive: activity change, negative = cytotoxicity [1] -0.0182% [at 19 µM] | activity, positive = activation [2] 2.7% [at 19 µM] | activity change [3] 5.96% [at 11.8 µM, hits give high values] | activation [4] -0.341% [at 15.8 µM] | activation [5] -0.87% [at 11.8 µM] | activation [6] -1.52% [at 13.5 µM] | activation [7] -0.665% [at 13.6 µM] | activity change, negative = cytotoxicity [8] 3.53% [at 13.5 µM] | activity change, negative = cytotoxicity [9] -25.6% [at 13.5 µM] | activation [18] 0.52% [at 13.5 µM] | activity, negative = inhibition [10] 6.4% [at 12.7 µM] | activation [11] -0.88% [at 15.9 µM] | activity, negative = inhibition [12] 7.06% [at 12.6 µM] | activation [13] -0.129% [at 15.8 µM] | activation [19] 0.862% [at 19 µM] | activity change, negative = inhibition [14] 0.145% [at 18.9 µM] | activity change, negative = inhibition [15] 5.76% [at 19 µM] | activation [16] -0.355% [at 19 µM] | activity change, negative = inhibition [17] 13% [at 18.9 µM]

O=C(O)c1ccco1
inactive: Potency [1] | Potency [2] | Potency [3] | Potency [4] | Potency [5] | Potency [6] | Potency [7] | Potency [20] | Potency [9] | Potency [18] | Potency [10] | Potency [12] | Potency [13] | Potency [19] | Potency [14] | Potency [15] | Potency [17]

CC1=CCC(C(C)C)=CC1
inactive: Potency [1] | Potency [2] | Potency [3] | Potency [4] | Potency [5] | Potency [6] | Potency [7] | Potency [20] | Potency [9] | Potency [18] | Potency [10] | Potency [12] | Potency [13] | Potency [14] | Potency [16] | Potency [17]

C=CC(C)(O)CC/C=C(\C)CCC=C(C)C (stereo unspecified)
inactive: Potency [1] | Potency [2] | Potency [3] | Potency [4] | Potency [5] | Potency [6] | Potency [7] | Potency [8] | Potency [9] | Potency [18] | Potency [10] | Potency [11] | Potency [12] | Potency [13] | Potency [19] | Potency [14] | Potency [15] | Potency [16] | Potency [17]

CC(CCC(=O)O)C(=O)O (stereo unspecified)
inactive: Potency [1] | Potency [2] | Potency [3] | Potency [4] | Potency [5] | Potency [6] | Potency [7] | Potency [8] | Potency [9] | Potency [18] | Potency [10] | Potency [11] | Potency [12] | Potency [13] | Potency [19] | Potency [14] | Potency [16] | Potency [17]
